Results on eleven compounds are retold here after ChEMBL document CHEMBL3988442, “University of Dundee, Small-Polar-MMV Screening Library” (2021).

For some assays here: Measured potencies and affinities stand elsewhere.

Set-up in all cases: scale not given: direction of the effect not stated beside the values
Assay [1] deals with Protein translocase subunit SecA (Escherichia coli (strain K12)) (UniProt P10408). The assay can be described thus: Assay to Identify E. coli SecA ATPase Inhibitors. The note with it: 30 µM. The format is functional.
Sequence of Protein translocase subunit SecA (Escherichia coli (strain K12)) (P10408 whole entry): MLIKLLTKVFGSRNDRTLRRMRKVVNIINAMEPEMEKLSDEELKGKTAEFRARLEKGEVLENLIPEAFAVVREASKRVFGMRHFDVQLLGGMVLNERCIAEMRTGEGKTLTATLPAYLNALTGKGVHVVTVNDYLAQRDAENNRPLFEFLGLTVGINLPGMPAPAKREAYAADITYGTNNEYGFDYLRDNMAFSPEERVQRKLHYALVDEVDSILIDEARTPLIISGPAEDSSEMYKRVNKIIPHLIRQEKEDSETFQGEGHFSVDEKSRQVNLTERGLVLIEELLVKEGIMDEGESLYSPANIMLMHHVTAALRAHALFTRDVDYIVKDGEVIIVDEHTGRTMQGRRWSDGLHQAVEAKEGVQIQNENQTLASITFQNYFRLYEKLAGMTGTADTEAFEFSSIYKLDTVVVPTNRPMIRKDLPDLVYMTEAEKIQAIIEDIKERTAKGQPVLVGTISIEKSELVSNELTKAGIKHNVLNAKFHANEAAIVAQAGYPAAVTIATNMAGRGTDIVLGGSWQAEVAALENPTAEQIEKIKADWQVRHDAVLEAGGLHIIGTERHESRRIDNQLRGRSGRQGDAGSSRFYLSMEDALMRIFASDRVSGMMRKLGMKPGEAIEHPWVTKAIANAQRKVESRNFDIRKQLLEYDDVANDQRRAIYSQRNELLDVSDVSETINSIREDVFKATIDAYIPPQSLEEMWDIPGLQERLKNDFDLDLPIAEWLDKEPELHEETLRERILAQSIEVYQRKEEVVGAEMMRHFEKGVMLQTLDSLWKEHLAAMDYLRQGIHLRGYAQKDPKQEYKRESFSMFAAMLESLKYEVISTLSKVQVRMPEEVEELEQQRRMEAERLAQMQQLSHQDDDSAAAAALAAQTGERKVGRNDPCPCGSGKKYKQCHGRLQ
Assay [2] addresses T1, Ubiquitin-activating enzyme e1, putative (Leishmania donovani (strain BPK282A1)) (UniProt E9BSI1).
T1 sequence (whole entry): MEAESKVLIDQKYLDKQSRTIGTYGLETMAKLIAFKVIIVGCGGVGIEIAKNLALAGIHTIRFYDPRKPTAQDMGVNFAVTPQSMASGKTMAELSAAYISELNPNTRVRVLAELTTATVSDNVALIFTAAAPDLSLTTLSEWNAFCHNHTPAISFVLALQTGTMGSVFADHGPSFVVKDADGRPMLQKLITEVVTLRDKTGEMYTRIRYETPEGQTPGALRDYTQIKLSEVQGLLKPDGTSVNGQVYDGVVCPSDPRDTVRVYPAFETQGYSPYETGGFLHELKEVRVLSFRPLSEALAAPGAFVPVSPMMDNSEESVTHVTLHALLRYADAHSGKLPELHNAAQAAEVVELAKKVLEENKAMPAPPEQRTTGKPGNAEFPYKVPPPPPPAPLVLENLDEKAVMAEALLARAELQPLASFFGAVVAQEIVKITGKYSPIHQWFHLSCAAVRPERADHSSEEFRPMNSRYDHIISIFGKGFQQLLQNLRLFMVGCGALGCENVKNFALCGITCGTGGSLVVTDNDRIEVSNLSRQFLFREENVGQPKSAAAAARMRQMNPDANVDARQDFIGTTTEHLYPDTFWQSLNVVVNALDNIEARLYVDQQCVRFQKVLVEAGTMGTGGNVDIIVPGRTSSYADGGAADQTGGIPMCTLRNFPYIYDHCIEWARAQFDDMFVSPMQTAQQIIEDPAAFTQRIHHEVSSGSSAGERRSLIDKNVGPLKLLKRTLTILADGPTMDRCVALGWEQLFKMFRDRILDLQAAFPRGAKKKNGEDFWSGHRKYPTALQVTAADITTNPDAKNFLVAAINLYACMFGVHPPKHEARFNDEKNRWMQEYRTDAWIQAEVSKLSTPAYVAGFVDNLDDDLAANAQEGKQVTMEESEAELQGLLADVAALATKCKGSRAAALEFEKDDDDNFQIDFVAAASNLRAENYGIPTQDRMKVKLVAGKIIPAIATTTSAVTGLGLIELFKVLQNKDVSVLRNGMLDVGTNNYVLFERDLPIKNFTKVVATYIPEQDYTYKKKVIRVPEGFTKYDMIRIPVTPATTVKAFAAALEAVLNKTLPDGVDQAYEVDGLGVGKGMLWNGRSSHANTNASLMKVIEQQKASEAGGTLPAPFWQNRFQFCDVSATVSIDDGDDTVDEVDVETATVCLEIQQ
Nature of the assay: Leishmania donovani Ubiquitin Activating Enzyme (LdE1). The format is functional. The note with it: 30 µM.

Assay [3] concerns the target Sialic acid-binding Ig-like lectin 9 (Homo sapiens) (UniProt Q9Y336). The assay can be described thus: Hs-Siglec9 ALPHAscreen SOP 20170721. The note with it: 10 µM.
Assay [4] has as its system Trypanosoma cruzi. The assay can be described thus: Trypanosoma cruzi phosphomannomutase and mannose-1-phosphate guanylyltransferase assay. Type of assay: functional. The note with it: 10 µM.
Assay [5] addresses T2, Arginase-2, mitochondrial (Homo sapiens) (UniProt P78540).
T2 sequence (whole entry): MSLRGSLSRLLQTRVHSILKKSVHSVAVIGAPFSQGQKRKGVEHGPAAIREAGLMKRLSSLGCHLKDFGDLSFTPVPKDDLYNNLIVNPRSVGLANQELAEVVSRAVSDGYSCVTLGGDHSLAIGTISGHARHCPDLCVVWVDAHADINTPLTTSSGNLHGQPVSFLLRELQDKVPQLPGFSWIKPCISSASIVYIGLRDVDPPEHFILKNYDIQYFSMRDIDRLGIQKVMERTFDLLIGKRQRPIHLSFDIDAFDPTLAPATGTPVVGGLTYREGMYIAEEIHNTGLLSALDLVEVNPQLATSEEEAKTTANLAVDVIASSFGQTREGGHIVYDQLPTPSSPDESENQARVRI
The assay can be described thus: in vitro enzyme assay to detect the production of urea directly proportional to the activity of Arginase II. Further: in the data most compounds retested in dose-response had high values. Type of assay: functional. The following applies: 33.3 µM.

In assay [6] the target is T3, Proteasome subunit beta (Trypanosoma cruzi) (UniProt O96673).
T3 sequence (whole entry): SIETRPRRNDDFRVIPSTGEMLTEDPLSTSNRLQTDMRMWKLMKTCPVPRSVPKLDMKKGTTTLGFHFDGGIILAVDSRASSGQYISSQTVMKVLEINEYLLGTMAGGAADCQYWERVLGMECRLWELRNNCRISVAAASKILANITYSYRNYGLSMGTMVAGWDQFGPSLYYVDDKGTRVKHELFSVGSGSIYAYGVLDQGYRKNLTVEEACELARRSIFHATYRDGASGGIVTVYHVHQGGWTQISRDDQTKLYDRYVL
The assay can be described thus: Trypanosoma cruzi proteasome chymotrypsin-like activity (TcProtChymo) assay. Further: in the data most compounds retested in dose-response had high values. The following applies: 9.37 µM. Type of assay: functional.

For assay [7], the species on record is Homo sapiens. Nature of the assay: To identify inhibition of the IFN signalling (Jak-Stat) pathway via expression of an eGFP reporter gene under the control of an IFN-stimulated response element (ISRE) containing MxA promoter. The format is functional. The note with it: 30 µM. Background: A reporter such as luciferase makes a cellular process visible.
Assay [8] has as its target T4, Tyrosyl-tRNA synthetase, putative (Trypanosoma cruzi (strain CL Brener)) (UniProt Q4DSP6).
T4 sequence (whole entry): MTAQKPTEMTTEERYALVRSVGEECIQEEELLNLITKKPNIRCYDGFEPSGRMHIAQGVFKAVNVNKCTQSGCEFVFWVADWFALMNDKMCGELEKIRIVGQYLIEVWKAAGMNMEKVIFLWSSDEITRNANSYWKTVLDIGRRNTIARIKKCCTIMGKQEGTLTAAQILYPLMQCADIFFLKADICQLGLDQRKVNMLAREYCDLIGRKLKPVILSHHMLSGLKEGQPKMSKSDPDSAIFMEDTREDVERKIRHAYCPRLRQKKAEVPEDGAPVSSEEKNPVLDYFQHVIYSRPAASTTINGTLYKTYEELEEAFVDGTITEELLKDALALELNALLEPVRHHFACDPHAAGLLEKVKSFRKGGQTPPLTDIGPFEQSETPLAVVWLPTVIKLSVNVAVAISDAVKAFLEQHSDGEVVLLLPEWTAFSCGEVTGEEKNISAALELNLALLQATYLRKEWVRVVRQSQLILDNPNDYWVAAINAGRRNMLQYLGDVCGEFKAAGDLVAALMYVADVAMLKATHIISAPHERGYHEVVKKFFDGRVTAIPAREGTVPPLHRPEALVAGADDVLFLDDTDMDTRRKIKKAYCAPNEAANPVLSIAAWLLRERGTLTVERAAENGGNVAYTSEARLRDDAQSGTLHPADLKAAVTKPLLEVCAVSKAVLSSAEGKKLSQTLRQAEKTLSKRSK
Nature of the assay: Trypanosoma cruzi tyrosyl tRNA synthetase (TcYRS) _High Tyrosine SOP. Further: in the data most compounds retested in dose-response had high values. The format is functional. The note with it: 30 µM.

The target in assay [9] is T4, Tyrosyl-tRNA synthetase, putative (Trypanosoma cruzi (strain CL Brener)). Nature of the assay: Trypanosoma cruzi tyrosyl tRNA synthetase (TcYRS) SOP. The format is functional. The following applies: 30 µM.
Assay [10] addresses Chromo domain-containing protein 1 (Saccharomyces cerevisiae (strain ATCC 204508 / S288c) (Baker's yeast)) (UniProt P32657). Nature of the assay: ScCHD-1 Enzyme Inhibition Assay. Further: in the data most compounds retested in dose-response had high values. The format is functional. The following applies: 30 µM.

Sequence of Sialic acid-binding Ig-like lectin 9 (Homo sapiens) (Q9Y336 whole entry): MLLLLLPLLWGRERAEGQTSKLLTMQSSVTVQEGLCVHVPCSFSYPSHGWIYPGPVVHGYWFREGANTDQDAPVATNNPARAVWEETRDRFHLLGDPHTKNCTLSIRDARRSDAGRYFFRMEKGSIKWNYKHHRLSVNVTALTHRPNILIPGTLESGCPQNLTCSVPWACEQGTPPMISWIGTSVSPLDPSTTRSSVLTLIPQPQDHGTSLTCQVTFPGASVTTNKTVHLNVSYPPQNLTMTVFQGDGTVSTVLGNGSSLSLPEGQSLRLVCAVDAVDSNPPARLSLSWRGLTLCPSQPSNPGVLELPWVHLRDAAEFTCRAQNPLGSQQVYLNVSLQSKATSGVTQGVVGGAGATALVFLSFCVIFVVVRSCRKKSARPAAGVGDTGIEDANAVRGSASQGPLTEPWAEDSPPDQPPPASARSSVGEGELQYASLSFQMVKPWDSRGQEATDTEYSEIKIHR
Sequence of Chromo domain-containing protein 1 (Saccharomyces cerevisiae (strain ATCC 204508 / S288c) (Baker's yeast)) (P32657 whole entry, the tested form may be a part): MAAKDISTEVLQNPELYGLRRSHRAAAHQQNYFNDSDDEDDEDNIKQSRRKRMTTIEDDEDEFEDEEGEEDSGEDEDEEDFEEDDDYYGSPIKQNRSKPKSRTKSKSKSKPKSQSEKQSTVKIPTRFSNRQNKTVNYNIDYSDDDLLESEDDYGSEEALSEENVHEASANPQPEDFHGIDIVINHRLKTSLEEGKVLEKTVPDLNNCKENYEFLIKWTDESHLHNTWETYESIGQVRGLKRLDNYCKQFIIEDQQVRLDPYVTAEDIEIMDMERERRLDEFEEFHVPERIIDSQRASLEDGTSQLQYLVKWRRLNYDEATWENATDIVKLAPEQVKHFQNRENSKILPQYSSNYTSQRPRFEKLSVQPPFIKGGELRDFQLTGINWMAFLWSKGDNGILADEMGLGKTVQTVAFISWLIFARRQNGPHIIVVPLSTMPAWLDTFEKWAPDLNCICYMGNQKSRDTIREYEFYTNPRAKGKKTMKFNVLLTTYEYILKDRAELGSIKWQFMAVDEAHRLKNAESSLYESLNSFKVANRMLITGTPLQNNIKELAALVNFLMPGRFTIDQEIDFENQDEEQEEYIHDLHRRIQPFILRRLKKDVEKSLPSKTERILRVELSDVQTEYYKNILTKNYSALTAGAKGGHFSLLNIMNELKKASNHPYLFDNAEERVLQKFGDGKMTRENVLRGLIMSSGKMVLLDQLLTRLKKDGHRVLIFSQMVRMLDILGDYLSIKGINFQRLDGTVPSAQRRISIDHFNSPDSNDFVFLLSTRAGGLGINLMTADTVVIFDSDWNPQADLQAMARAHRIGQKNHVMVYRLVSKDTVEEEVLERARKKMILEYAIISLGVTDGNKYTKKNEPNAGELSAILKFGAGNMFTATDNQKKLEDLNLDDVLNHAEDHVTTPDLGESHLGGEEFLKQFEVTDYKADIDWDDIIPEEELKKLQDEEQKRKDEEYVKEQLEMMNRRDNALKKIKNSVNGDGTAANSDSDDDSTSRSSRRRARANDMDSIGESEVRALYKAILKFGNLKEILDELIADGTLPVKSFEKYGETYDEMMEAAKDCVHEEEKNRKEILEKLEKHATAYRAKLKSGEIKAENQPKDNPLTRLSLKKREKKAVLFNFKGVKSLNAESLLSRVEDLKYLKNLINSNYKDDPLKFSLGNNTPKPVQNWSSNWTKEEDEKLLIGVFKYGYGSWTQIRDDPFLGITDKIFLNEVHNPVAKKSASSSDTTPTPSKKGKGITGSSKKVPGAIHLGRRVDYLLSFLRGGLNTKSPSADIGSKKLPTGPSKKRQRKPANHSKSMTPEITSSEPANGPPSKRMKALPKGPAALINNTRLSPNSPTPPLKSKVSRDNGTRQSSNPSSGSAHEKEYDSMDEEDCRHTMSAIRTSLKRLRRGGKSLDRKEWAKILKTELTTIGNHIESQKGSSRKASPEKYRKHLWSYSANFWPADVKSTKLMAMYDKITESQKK

For the compound `COCCNC(=O)c1cc(S(=O)(=O)N2CCCCC2)cs1`, the Percent Effect in [1] is -1.54%; in assay [2], 0%; in assay [3] it was -4.58%; in assay [4], -1.07%; in assay [5], 1.05%; in assay [6] it was 14.6%. In addition, the Percent Effect in assay [7] amounted to 19.3%; in [8] it was 0.532%; in assay [9], 2.44%; in assay [10], 2.87%.

`Cn1ccc2ccc(C(=O)N3CCN(C(=O)N4CCOCC4)CC3)cc21`: the Percent Effect in assay [1] is -5.67%; in assay [2] it was 24.3%; in [3], 12.2%; in assay [4], 9.6%; in assay [5] it was 3.85%; in assay [6] it was 13.2%. For the same compound, the Percent Effect was 14.4% in assay [7], 9.04% in [8], 17.1% in [9] and -1.13% in assay [10].

For the compound `COc1ncccc1NC(=O)c1cccc(C)n1`, the Percent Effect in assay [1] is 3.56%; in assay [2] it was 15.4%; in assay [3] it was -4.18%; in [4], 1.41%; in assay [5], 2.05%; in [6], 4.18%. Also, the Percent Effect in assay [7] was 7.05%; in assay [8], 9.09%; in assay [9], 25.3%; in assay [10], -8.29%.

On to `O=C(NCC1CC1)[C@H]1C[C@H]2OCC[C@H]2N(Cc2ccsc2)C1`, for which the Percent Effect in [1] is -6.05%; in assay [2], -3.9%; in [3], -0.139%; in [4] it was -1.85%; in [5], -6.07%; in assay [6], 2.38%. Further, the Percent Effect was -7.12% in assay [7], -2.63% in [8], 0% in assay [9] and -0.205% in [10].

As for `CCOC(=O)N1CCN(C(=O)c2ccc3ccn(C)c3c2)CC1`, the Percent Effect was -3.31% in assay [1]; 0% in [2]; 29% in assay [3]; 7.47% in assay [4]; -8.74% in assay [5]; 11.6% in [6]. The Percent Effect in assay [7] is 9.78%; in assay [8] it was 4.79%; in assay [9], 7.32%; in [10], 5.11%.

In the case of `CN(C)CCN1C(=O)CCC12CCN(C(=O)c1cccnc1)CC2`, the Percent Effect is -1.32% in [1]; 3.9% in assay [2]; -3.7% in assay [3]; -0.75% in assay [4]; 0.457% in assay [5]; 5.75% in assay [6]. For the same compound, the Percent Effect in [7] was 3.46%; in assay [8], 1.93%; in assay [9], 2.5%; in assay [10], -20.4%.

Regarding `O=C1NCCN(CC2CC2)C12CCN(Cc1ccc3c(c1)OCO3)CC2`, the Percent Effect in assay [1] was -1.54%; in assay [2] it was 19.5%; in [3], 3.24%; in assay [4], -8.47%; in assay [5] it was 6.07%; in [6], 16.9%. Moreover, the Percent Effect was 30.6% in [7], 4.74% in [8], -7.69% in assay [9] and -3.74% in assay [10].

Regarding `O=C1CC2(CCCNC2)C(=O)N1Cc1ccc(F)cc1` (stereo not given), the Percent Effect in assay [1] is -2.69%; in [2], 11.7%; in [3], -3.81%; in assay [4], -5.82%; in assay [5] it was 2.28%; in [6], 6.95%. In addition, the Percent Effect in [7] is 15.5%; in assay [8], 0.966%; in assay [9], -2.5%; in assay [10] it was -0.664%.

Consider `c1cnn(CC2CCCCN2Cc2cn3ccsc3n2)c1` (stereo not given), for which the Percent Effect in assay [1] was -2.05%; in assay [2] it was 10.3%; in assay [3], 13.3%; in assay [4], 9.67%; in assay [5], 0%; in [6], 9.98%. Further, the Percent Effect is 15.8% in [7], 10.1% in assay [8], 18.1% in assay [9] and -1.18% in assay [10].

As for `Cc1cncc(C2CCCN(C(=O)c3ccc(C)[nH]c3=O)C2)n1` (stereo not given), the Percent Effect in assay [1] was -4.08%; in assay [2], 20%; in [3], 0.301%; in assay [4], 1.58%; in [5], -1.33%; in [6], 18.4%. In addition, the Percent Effect in assay [7] is -10.4%; in assay [8] it was 5.29%; in assay [9] it was 17.5%; in assay [10], -23.9%.

For the compound `CCCN(C(=O)COC)c1nc2c(s1)CCc1c-2cnn1C`, the Percent Effect in assay [1] is 6.68%; in [2], 52%; in assay [3], 21%; in [4] it was -3.16%; in assay [5], 23.9%; in assay [6], 2.79%. The Percent Effect in assay [7] is 17.9%; in assay [8] it was -13.8%; in [9], -15%; in assay [10], -18.2%.
